# CtBP-E1A blk: CtBP/E1A binding inhibition | 340,000 compounds, 0.49% hits | activity change, % (concentration not given with the values) | AID 651724 | AlphaScreen GST-E1A/His-CtBP binding, 1536-well; active compounds read low; in the data active means activity change below about -65%; inconclusive means mostly about -30% to -63%
#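 Steps: dispense buffer (Tris pH 8.0, NaCl 300 mM, TCEP 1 mM, BSA, Tween 20); add 5X protein mix (GST-E1A, His-CtBP, 125 nM each); pin 23 nL compound; 2 h at 37 °C, dark; add 5X beads (50 ug/mL); 1 h; read.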
# Six1-Eya2 inh: Six1/Eya2 interaction inhibition | Q15475+O00167 | AlphaScreen GST-Six1/His-Eya2 binding, biochemical; active compounds read low | activity change, % (no concentration beside the values) | 360,000 compounds, 0.56% hits | AID 651725; in the data active means activity change below about -65%; inconclusive means mostly about -30% to -63%
#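 Six1/Eya2 binding was read as AlphaScreen signal after compounds were pinned into GST-Six1 plus His-tagged Eya2 (5X stock 250/500 nM) in pH 8.0 Tris/NaCl/TCEP buffer, beads added, then incubated 1 h, 37 C, dark.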
# DT40 TDP1 no CPT: qHTS for Inhibitors of human tyrosyl-DNA phosphodiesterase 1 (TDP1): qHTS in cells in absence of CPT. DT40 Tdp1-/- hTDP1 cells, no CPT, ATP luminescence, 48 h. Potency, µM (doses to about 46.2 µM), for the others: top-dose activity change, negative = growth inhibition, actives largely listed as inhibitors. 420,000 compounds, 15% hits. AID 686978, 2013; further: potency means the concentration at half of the fitted maximal effect; nearly all actives have a fitted effect of over 55% in size
#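 Luminescent ATP content (CellTiter-Glo) served as the growth readout. Knockout chicken DT40 cells expressing human TDP1 were exposed to compounds without camptothecin for a minimum 48 hr at 37 °C.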
# TDP1 block: blocks human tyrosyl-DNA phosphodiesterase 1 | Q9NUW8 | recombinant TDP1, AlphaScreen DNA substrate cleavage | Potency, µM (titrated, usually from 130 µM), for the others: top-dose activity change, negative = inhibition, most hits filed as inhibitors | 350,000 compounds, 0.28% hits | AID 485290; further: potency means the concentration at half of the fitted maximal effect; nearly all actives have a fitted effect of over 40% in size
#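 E. coli-derived human Tdp1, 1 nM final. Cpd preinc 15 min RT; substrate 15 nM final, 5 min RT; AS bead mix 10 ug/ml final, 10 min RT. Signal loss = tyrosine-FITC cleavage. No-enzyme wells = max signal.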
# IL1B secr inh: blocks inflammasome-driven IL-1 beta release; THP-1 LPS/ATP IL-1B secretion, AlphaLISA, 16 h; active compounds read low; activity change, % at 57.5 µM; 360,000 compounds, 4.7% hits; in the data active means activity change below about -50%; inconclusive means mostly about -30% to -49%
#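 THP-1 cells pretreated 1 hr with compounds (up to 57.5 uM final), then stimulated with LPS (250 ng/mL final) plus ATP (1.25 mM final); secreted IL-1B measured by AlphaLISA after 16 hr, decreased signal indicating inhibition.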
# DT40 TDP1 CPT: DT40-hTDP1 cell growth loss with CPT; chicken DT40 Tdp1-/-;hTDP1 cells + 20 nM CPT, ATP luminescence, 48 h; Potency, µM (titrated, usually from 46.2 µM), without a hit: top-dose activity change, negative = growth inhibition, most hits filed as inhibitors; 420,000 compounds, 12% hits; AID 686979; further: potency means the concentration at half of the fitted maximal effect; nearly all actives have a fitted effect of over 55% in size
#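 Chicken DT40 Tdp1-/- cells complemented with human TDP1, 400 cells/well, exposed to compounds plus 20 nM camptothecin for at least 48 h at 37 C; viability read as ATP content by CellTiter-Glo luminescence.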
# * = called active by the depositor; ? = inconclusive; / = no result given; [ ] = another dose, or the depositor's remark. Compounds with a hit are over-represented: about 18% of the library has one in this group of screens. Unless noted, the call rests on the fitted dose curve; in most records, active means well fitted curve in the direction sought with a large enough effect; inconclusive means small, poorly fitted or top-dose-only effect, or another doubt; inactive means no such curve, though single readings can be large; an effect the other way counts as inactive or inconclusive. On the % scale 0 is the no-effect control and ±100 the full control effect.
SMILES,CtBP-E1A blk,Six1-Eya2 inh,DT40 TDP1 no CPT,TDP1 block,IL1B secr inh,DT40 TDP1 CPT
Cc1ccc(OC(C)c2nnc(N)s2)cc1Cl (stereo unspecified),9,7,?,7%,2,21µM*
CC(C)C[C@H](NC(=O)c1[nH]cnc1C(=O)Nc1ccc(CNC(=O)OC(C)(C)C)cc1)C(=O)OCc1ccccc1,-8,-11,15µM*,11%,-2,?
O=C(Nc1ccccc1)N1CCN(c2ccccn2)CC1,-1,0,-19%,3%,-4,-10%
CC(=O)Nc1ccc(NC(=O)/C=C/c2ccc3c(c2)OCO3)cc1,28,-4,-4%,-1%,13,-5%
O=C(c1ccccc1Cl)N1c2ncnn2C2(CCCCC2)[C@@H]2CCCC[C@@H]21,/,/,?,-2%,/,-29%
Cc1cc(C)c(O)c(-c2cc(C(=O)NCCc3ccc(S(N)(=O)=O)cc3)[nH]n2)c1,-1,-9,9.2µM*,6%,-51*,-22%
COc1ccc([C@H]2/C=C\CN(S(=O)(=O)c3cccc4cccnc34)[C@@H](C)C(=O)N2Cc2ccc(F)cc2)cc1,-5,-11,15µM*,/,-10,18µM*
N#CC(C#N)=C1C=CC=CN1/C(=C\c1ccccc1)C(=O)c1cccs1,-25,-22,3.7µM*,5%,-18,1µM*
Cc1cccc(CS(=O)(=O)c2ncc(Cl)c(C(=O)NCc3ccc4c(c3)OCO4)n2)c1,/,-11,4.6µM*,0%,-96*,2.9µM*
CCSc1nc2cc(OC)c(OC)cc2c(=O)n1CCc1ccccc1,3,0,21µM*,-1%,12,16µM*
C=CCn1c(Cc2cccs2)nnc1SCC(=O)Nc1cc(OC)cc(OC)c1,-2,-3,16µM*,4%,-15,?
O=C(O)/C=C/C(=O)Nc1ccc(Oc2ccccc2)cc1,0,1,-12%,2%,/,-1%
Cc1oc(-c2cccc(Cl)c2)nc1CN1CCC(C(=O)NCc2ccco2)CC1,-22,-20,?,9%,-20,-27%
COCCCNc1ccc([N+](=O)[O-])cc1C(=O)Nc1cccc(C)n1,5,-28,-19%,3%,22,-8%
CC(C)NC(=O)C(=O)NCCC1CCCCN1S(=O)(=O)c1cccs1 (stereo unspecified),1,2,5%,1%,1,-13%
O=C(O)C1CC=CCC1C(=O)Nc1cc(Cl)ccc1Cl (stereo unspecified),-9,-2,-6%,-2%[56.1 µM],50,-10%
Cc1cc(C)cc(OCC(=O)OCC(=O)NCc2cccs2)c1,-22,-9,8%,3%,1,-12%
O=C(C1CCN(Cc2ccccc2)CC1)N1CCN(C/C=C/c2ccccc2)CC1,-7,-2,23µM*,-4%,?,?
CCOc1ccc(S(=O)(=O)N2CCCC2)cc1,7,5,-5%,5%,-6,2%
COC(=O)CCC(=O)N1CCCC(CNS(=O)(=O)c2ccc(OC)cc2)C1 (stereo unspecified),-6,0,15%,4%,19,-4%
CSCc1c(C(=O)OCC(=O)c2ccc[nH]2)oc2ccccc12,-27,-10,1%,-2%,0,-15%
COc1cc(-c2noc(-c3ccc(NCc4cccnc4)c([N+](=O)[O-])c3)n2)cc(OC)c1OC,/,/,6.5µM*,9%,/,7.3µM*
Cc1ccc(S(=O)(=O)CC2CSc3nc4ccccc4n32)cc1 (stereo unspecified),6,2,1.8µM*,3%,-3,1.8µM*

# From PubChem
